Source: ChEMBL document CHEMBL4513216, “Probing the Open Global Health Chemical Diversity Library for Multistage-Active Starting Points for Next-Generation Antimalarials” (ACS Infect Dis, 2020)
Out of some 69,000 compounds screened, about 8,600 (12%) showed an effect of 50% or more. This is one part of a sample in which strong results are shown more often than they occur.

System: Plasmodium berghei
Experiment: Screen against P. berghei liver stage (PbLuc), transformed with Luciferase, at 10uM
Format: functional, HepG2
Details: tested at 10 uM

Going from `CCN1CC[C@]2(CN(C(=O)[C@H]3CCCO3)C[C@H]2c2ccccc2)C1=O` to `CN1CC[C@]2(CN(C(=O)[C@H]3CCCO3)C[C@H]2c2ccccc2)C1=O`, the INHIBITION falls from 52.3% to 4.02%.

Compared with `CN1Cc2ccccc2CC2(CCN(C(=O)[C@H]3CCCO3)CC2)C1=O`, `O=C([C@H]1CCCO1)N1CCC2(CC1)Cc1ccccc1CNC2=O` is lower in INHIBITION: 59.3% for the first, 7.7% for the second.

Compared with `CSCCC(=O)N1CCCC(n2ccnc2)C1` (configuration not stated), `NS(=O)(=O)c1cc(C(=O)N2CCCC(n3ccnc3)C2)cs1` (configuration not stated) is higher in INHIBITION: -6.14% for the first, 29.4% for the second.

First: CC(C)Cn1cc2nc(N)[nH]cc-2c1=O
Second: CCn1cc(-n2cc3nc(N)[nH]cc-3c2=O)cn1
The INHIBITION of the first is higher: 29.2% for the first, -8.69% for the second.

Going from `O=C(NCCN1CCCCCC1=O)Nc1cccnc1-n1cccn1` to `O=C(NCc1nnc2n1CCCC2)c1cn(-c2ccccc2)nn1`, the INHIBITION rises from -15.4% to 36.4%.

First: CCc1ncc2c(n1)CN(c1cc(NC3CC3)nc(N)n1)C2
Second: CC(C)c1ncc2c(n1)CN(Cc1nc(-c3cccnc3)no1)CC2
The INHIBITION of the first is lower: -49.6% for the first, 33.7% for the second.

Compared with `CCN(CC1CCCO1)S(=O)(=O)c1cc(NC(C)=O)ccc1C` (configuration not stated), `CCCN(CCC)S(=O)(=O)c1cc(NC(C)=O)ccc1C` is higher in INHIBITION: 47.7% for the first, 71.2% for the second.

Compared with `CCN(CC)S(=O)(=O)c1cc(NC(=O)CCc2cscn2)ccc1C`, `Cc1ccc(OCc2occc2C(=O)O)cc1` is higher in INHIBITION: 28.9% for the first, 64.1% for the second.

Compared with `O=C(c1cccc(C2CCNC2)c1)N1CCC(N2CCC(O)CC2)CC1` (configuration not stated), `CC1=CCN(S(=O)(=O)c2cccc(C(=O)N3CCOCC3)c2)CC1` is higher in INHIBITION: 35.1% for the first, 37.1% for the second.

Going from `Cc1ccccc1C(=O)N1CCOC2(CNCCOC2)C1` (configuration not stated) to `CN(C)c1ccccc1C(=O)N1CCOC2(CNCCOC2)C1` (configuration not stated), the INHIBITION falls from 55.1% to 8.53%.

Compared with `O=C(c1ccccc1-c1ccccc1)N1CCOC2(CNCCOC2)C1` (configuration not stated), `Cc1cc2cccc(C(=O)N3CCOC4(CNCCOC4)C3)c2o1` (configuration not stated) is higher in INHIBITION: -16.5% for the first, 30.5% for the second.

First: COc1ccc(C(=O)N2CCOC3(CNCCOC3)C2)c(OC)n1 (configuration not stated)
Second: COc1ccc(Cl)cc1C(=O)N1CCOC2(CNCCOC2)C1 (configuration not stated)
The INHIBITION of the first is higher: 53.6% for the first, 16.8% for the second.

First: Cc1nc(C)n(CC2CCCN2CC(=O)NCCC#N)n1 (configuration not stated)
Second: Cc1nn(C)c(C)c1C1CCCN1CC(=O)NCc1ccco1 (configuration not stated)
The INHIBITION of the first is higher: 8.38% for the first, 7.12% for the second.

Going from `Cc1nc(-c2ccc(C(=O)O)cc2)cc(C2CCN(C(C)C)CC2)n1` to `OC(CN1CCC(c2ccn[nH]2)CC1)c1ccc(F)cc1` (configuration not stated), the INHIBITION falls from 26.3% to -12.2%.

First: Cc1cc(Nc2nc(C)cc(C)n2)cc(C2CCCN2)n1 (configuration not stated)
Second: Cn1c(CN2CCCc3cc(F)cc(F)c32)cc(=O)n(C)c1=O
The INHIBITION of the first is higher: 49.2% for the first, 12.8% for the second.

First: Cc1cc(S(=O)(=O)N2C[C@H](C3CC3)[C@@H](N)C2)c(C)s1
Second: CSCc1cccc(S(=O)(=O)N2CCC(C)CC2)c1
The INHIBITION of the first is lower: 1.71% for the first, 32.4% for the second.

First: CC1(C)CNC(=O)CN(C(=O)Cc2ccccc2)C1
Second: CC1(C)CNC(=O)CN(C(=O)CCc2ccccc2)C1
The INHIBITION of the first is lower: -1.99% for the first, 40.4% for the second.

First: COc1ccc(CC(=O)N2CC(=O)NCC(C)(C)C2)cc1
Second: CC1(C)CNC(=O)CN(C(=O)COc2ccccc2)C1
The INHIBITION of the first is higher: 60.1% for the first, 55.5% for the second.

Going from `CN1C[C@H](O)[C@]2(CCN(C(=O)COc3ccccc3)C2)S1(=O)=O` to `COc1ccc(CC(=O)N2CCN(C)c3ncccc3C2)cc1`, the INHIBITION falls from 9.36% to 8.44%.

First: CSc1[nH]nc(NC(=O)c2cccs2)c1C#N
Second: O=C(NCc1nnc2n1CCC2)c1cn(-c2ccccc2)nn1
The INHIBITION of the first is higher: 24.2% for the first, 13.6% for the second.

First: Cn1cc(CCNCc2cc(Cl)c3c(c2)OCCO3)cn1
Second: O=C(NCc1nnc2n1CCC2)c1cn(-c2ccccc2Br)nn1
The INHIBITION of the first is lower: -9.4% for the first, 50.4% for the second.

Compared with `O=C1Nc2ccccc2CN(CC2CCCC2)C12CCNC2` (configuration not stated), `O=C(NC1CC1)[C@H]1C[C@H]2OCC[C@H]2N(Cc2cccc3ccccc23)C1` is higher in INHIBITION: -44.5% for the first, 11.4% for the second.

Compared with `Cc1ccc(OCc2occc2C(=O)N2CC[C@H](CO)[C@@H](O)C2)cc1`, `Cc1ccc(OCc2occc2C(=O)N2CCOC(C(=O)O)C2)cc1` (configuration not stated) is lower in INHIBITION: 26.6% for the first, -0.71% for the second.

First: O=S1(=O)CCC(S(=O)(=O)c2cccc(S(=O)(=O)N3CCCCCC3)c2)C1 (configuration not stated)
Second: O=S1(=O)CCC(S(=O)(=O)c2cccc(S(=O)(=O)N3CCCC3)c2)C1 (configuration not stated)
The INHIBITION of the first is higher: 50.2% for the first, 36.3% for the second.

Compared with `CN1CCN(S(=O)(=O)c2cccc(S(=O)(=O)C3CCS(=O)(=O)C3)c2)CC1` (configuration not stated), `O=S1(=O)CCC(S(=O)(=O)c2cccc(S(=O)(=O)N3CCOCC3)c2)C1` (configuration not stated) is higher in INHIBITION: 46.7% for the first, 58.9% for the second.

Compared with `COCCN1C[C@H]2[C@@H](C1)N(C(=O)c1cccc(OC)c1)CC[C@H]2OC`, `Cc1nc(CN2CCOCC3(CCN(c4ncccn4)CC3)C2)cs1` is higher in INHIBITION: 9.63% for the first, 27.6% for the second.
